Most compounds without a hit are left out; they make up all but 3.1% or so of the library.
S16 viability – Cell viability qHTS assay in S16 Pmp22-F2sN cells; S16 Pmp22-F2sN Schwann cells viability, CellTiter-Glo, 24 h; Potency, µM (doses to about 57.5 µM), without a hit: at the top dose activity change, negative = cytotoxicity, most hits filed as cytotoxic; hit rate 0.48% among 43,000; further: potency means the concentration at half of the fitted maximal effect; on the % scale 0 is the no-effect control and ±100 the full control effect; nearly all actives have a fitted effect of over 65% in size
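S16 Pmp22-F2sN Schwann cells (500-1,000/well) in phenol-red-free DMEM with 10% FBS received 23 nL compound by pin tool for 24 h at 37 °C. Viability was then read as CellTiter-Glo luminescence after 15 min at room temperature.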
OvCa metastasis – Primary qHTS assay for Inhibitors of ovarian cancer metastasis using an organotypic tumor microenvironment (TME) model; SKOV3ip1-GFP adhesion/invasion on 3D omental model, fluorescence; Potency, µM (doses to about 45.8 µM), for the others: at the top dose activity change, negative = inhibition, usual class: inhibitors; hit rate 0.1% among 46,000; AID 1963576, 2024;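 further: potency means the concentration at half of the fitted maximal effect; plate controls were DMSO wells for no effect and tomatine positive control wells for full effect; nearly all actives have a fitted effect of over 65% in size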
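A 3D layer of primary human omental fibroblasts, mesothelial cells, fibronectin and collagen I, grown 48 hr, received SKOV3ip1-GFP cells in serum-free medium plus compounds at 0.36-46 umol/L. After 2 hr RT and 16 hr 37 C, fixed adherent GFP cells were counted; normalized to DMSO and tomatine.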
pS6 MEF inh – Acumen qHTS Assay for Inhibitors of the mTORC1 Signaling Pathway in MEF (Tsc2-/-, p53-/-) Cells: Sytravon. Tsc2-/- p53-/- MEF, phospho-rpS6 immunofluorescence/PI, 24 h. Potency, µM (titrated, usually from 38.3 µM), for the others: at the top dose activity change, negative = inhibition, usual class: inhibitors. hit rate 0.78% among 44,000;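 further: potency means the concentration at half of the fitted maximal effect; plate controls were DMSO for no effect and rapamycin for full effect; nearly all actives have a fitted effect of over 50% in size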
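Readout is phospho-S6 Alexa 488 signal normalized to PI per well, reported as % active cells with thresholds set from rapamycin (7.5 nM) and DMSO controls. Cells: Tsc2-/-, p53-/- MEFs, 24 hrs compound at 37 C; PI cell number serves as viability.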
p53null 39C tox – qHTS Screen for Compounds that Selectively Target Cancer Cells with p53 Mutations: Cytotoxicity of p53 Null Cells at the Nonpermissive Temperature; H1299 p53-null (neo) cells, 39C, ATPlite viability, 24 h; Potency, µM (doses to about 46.1 µM), for inactives: at the top dose activity, negative = cell killing, most hits filed as cytotoxic; hit rate 0.97% among 55,000; AID 904, 2007;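 further: potency means the concentration at half of the fitted maximal effect; 0% = DMSO only and -100% = full killing by 100 µM tamoxifen; nearly all actives have a fitted effect of over 50% in size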
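Cells seeded at 600/well, 37C overnight. Compound added (up to 46 uM), plates shifted to 39C for 24 hr. ATPlite added, luminescence read after 20 min at room temperature.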
PMP22 txn – Cell-based coincidence reporter assay to measure PMP22 gene transcription in S16 Pmp22-F2sN cells - Primary screen. hit rate 2% among 43,000. S16 Pmp22-F2sN Schwann cells (luciferase reporters placed in the Pmp22 gene), FLuc/NLuc coincidence luminescence, 24 h. Potency, µM (doses to about 57.5 µM), for inactives: at the highest dose activity change, negative = inhibition, most hits filed as inhibitors; active means clear falling dose curves in both reporters; inconclusive means both reporters move, but less clearly or upward; inactive means either reporter flat; the % is the NLuc reporter signal; further: potency means the concentration at half of the fitted maximal effect; on the % scale 0 is the no-effect control and ±100 the full control effect
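Rat S16 Pmp22-F2sN cells, 500-1,000/well in phenol red-free DMEM + 10% FBS, compound-treated 24 h (37C, 5% CO2). Luminescence: FLuc read, Stop&Glo added, NLuc read.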
p53null 32C tox – qHTS Screen for Compounds that Selectively Target Cancer Cells with p53 Mutations: Cytotoxicity of p53 Null Cells at the Permissive Temperature; H1299-neo p53 null cells, ATP luminescence, 24 h, 32C; Potency, µM (doses to about 46.1 µM), for inactives: at the top dose activity change, negative = cytotoxicity, hits mostly cytotoxic; hit rate 0.62% among 55,000; AID 903, 2007;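 further: potency means the concentration at half of the fitted maximal effect; 0% = DMSO only and -100% = full killing by 100 µM tamoxifen; nearly all actives have a fitted effect of over 55% in size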
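AC50 values derive from Hill modelling of qHTS concentration-response data (up to 46 uM) in H1299-neo cells. Cells were treated 24 h at 32C following overnight attachment at 37C; viability was read as cellular ATP.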
NLuc saturating – Biochemical NLuc saturation counterscreen for small molecule modulators of PMP22 gene expression - Nano-Glo assay; AID 1508638, 2021; Secreted NLuc enzyme (filtered S16 cell medium), Nano-Glo luminescence; Potency, µM (titrated, usually from 57.5 µM), for inactives: at the top dose activity change, negative = inhibition, hits mostly inhibitors; shares compounds with PMP22 txn; hit rate 4% among 690; further: potency means the concentration at half of the fitted maximal effect; on the % scale 0 is the no-effect control and ±100 the full control effect
NLuc Km ctr – Biochemical coelenterazine-based NLuc counterscreen for small molecule modulators of PMP22 gene expression - Km assay; shares compounds with PMP22 txn; secreted NLuc enzyme, coelenterazine luminescence, Km conditions; Potency, µM (top dose mostly 57.5 µM), for inactives: at the top dose activity change, negative = inhibition, usual class: inhibitors; hit rate 5% among 690; AID 1508639, 2021; further: potency means the concentration at half of the fitted maximal effect; on the % scale 0 is the no-effect control and ±100 the full control effect
FLuc counter – Biochemical FLuc counterscreen for small molecule modulators of PMP22 gene expression | shares compounds with PMP22 txn | purified P. pyralis FLuc, luminescence, 10 min | Potency, µM (doses to about 57.5 µM), for the others: at the highest dose activity, negative = inhibition, actives largely listed as inhibitors | 690 tested, under 10 active | AID 1508640, 2021; further: % of control where 0% means no effect
Target sequence (P08659 whole entry, looked up): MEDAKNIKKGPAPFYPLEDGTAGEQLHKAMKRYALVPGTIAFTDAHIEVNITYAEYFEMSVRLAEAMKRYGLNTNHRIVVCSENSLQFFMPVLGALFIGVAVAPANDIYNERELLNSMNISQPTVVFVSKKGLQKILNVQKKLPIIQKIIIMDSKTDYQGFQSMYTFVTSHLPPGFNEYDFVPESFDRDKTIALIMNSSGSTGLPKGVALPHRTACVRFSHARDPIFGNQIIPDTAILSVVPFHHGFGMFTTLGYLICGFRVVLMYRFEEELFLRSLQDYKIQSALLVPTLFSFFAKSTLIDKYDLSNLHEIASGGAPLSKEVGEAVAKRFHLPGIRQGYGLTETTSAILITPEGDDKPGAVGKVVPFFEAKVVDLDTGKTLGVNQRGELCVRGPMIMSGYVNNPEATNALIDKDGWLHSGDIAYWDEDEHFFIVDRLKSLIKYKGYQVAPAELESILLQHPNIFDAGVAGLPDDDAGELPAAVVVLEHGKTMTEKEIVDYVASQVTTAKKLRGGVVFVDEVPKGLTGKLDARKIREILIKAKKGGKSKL
S16 viab conf – Cell viability qHTS assay in S16 Pmp22-F2sN cells - Confirmatory screen | shares compounds with PMP22 txn | S16 Schwann cells viability, CellTiter-Glo ATP luminescence, 24 h | Potency, µM (doses to about 57.5 µM), inactives show top-dose activity change, negative = viability loss, actives largely listed as cytotoxic | hit rate 7% among 690; further: potency means the concentration at half of the fitted maximal effect; on the % scale 0 is the no-effect control and ±100 the full control effect
PMP22 txn conf – Cell-based coincidence reporter assay to measure PMP22 gene transcription in S16 Pmp22-F2sN cells - Confirmatory screen; shares compounds with PMP22 txn; hit rate 22% among 690; Potency, µM (series often up to 57.5 µM), for the others: at the highest dose activity change, negative = inhibition, most hits filed as inhibitors; S16 Schwann cells Pmp22-F2sN, dual luciferase, 24 h; active means clear falling dose curves in both reporters; inconclusive means both reporters move, but less clearly or upward; inactive means either reporter flat; the % is the FLuc reporter signal; further: potency means the concentration at half of the fitted maximal effect
PMP22 HiBiT cnf – Cell-based HiBiT reporter assay to measure PMP22 protein expression in S16 Pmp22-HiBiT cells - Confirmatory screen; shares compounds with PMP22 txn; S16 Schwann cells Pmp22-HiBiT, luminescence, 48 h; Potency, µM (doses to about 27.9 µM), for the others: at the highest dose activity change, negative = inhibition, most hits filed as inhibitors; 95 tested, under 10 active; AID 1508647, 2021
Target sequence (P25094 whole entry, looked up): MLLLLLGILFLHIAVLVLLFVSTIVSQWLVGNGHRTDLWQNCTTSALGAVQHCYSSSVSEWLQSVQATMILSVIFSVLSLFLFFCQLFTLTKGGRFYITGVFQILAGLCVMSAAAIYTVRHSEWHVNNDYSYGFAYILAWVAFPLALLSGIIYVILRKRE
Numbers without * were called inactive; i = inactive; ? = inconclusive; . = not tested or not shown. Unless noted, the call rests on the fitted dose curve; in most records, active means well fitted curve in the direction sought with a large enough effect; inconclusive means small, poorly fitted or top-dose-only effect, or another doubt; inactive means no such curve, though single readings can be large; an effect the other way counts as inactive or inconclusive.

SMILES | S16 viability | OvCa metastasis | pS6 MEF inh | p53null 39C tox | PMP22 txn | p53null 32C tox | NLuc saturating | NLuc Km ctr | FLuc counter | S16 viab conf | PMP22 txn conf | others
COc1cc(C2CC(=O)c3c([nH]c(C(=O)OCc4ccc(C)cc4)c3C)C2)cc(OC)c1OC (configuration not stated) | -2.7% | i | -2.3% | ? | ? | 9.4% | . | . | . | . | .
Cc1ccc(C)c(N2CCN(C(=O)C3CCCN(S(=O)(=O)c4ccc5c(c4)oc(=O)n5C)C3)CC2)c1 (configuration not stated) | -15.1% | i | 4.6% | 14.5% | 15.2µM* | ? | -9.6% | 5.5% | 2.7% | -15.3% | ?
CC1(COc2ccc3c(c2)ncn3-c2ccc3cccc(N4CCC(N)CC4)c3n2)COC1 | . | -3.6% | . | . | . | . | . | . | . | . | .
COc1ccc(N2CCN(C(=O)c3ccc4c(c3)N(Cc3ccc(F)cc3)C(=O)c3ccccc3S4=O)CC2)cc1 (configuration not stated) | 15.1% | 19.4% | -8.0% | ? | ? | 1.3% | 0.153µM* | 0.122µM* | 1.1% | -1.6% | -17.3%
COc1ccc(-c2c(C)nn3c(C(F)(F)F)cc(-c4ccc(Br)cc4)nc23)cc1 | -7.8% | 4.9% | -2.0% | -12.4% | -15.1% | 2.0% | . | . | . | . | .
C[C@@H](NCc1cc2ccccc2[nH]1)c1cccc2ccccc12 | . | -24.3% | . | . | . | . | . | . | . | . | .
N#Cc1c(O)c2c(-c3ccc(-c4ccccc4O)cc3)csc2[nH]c1=O | . | -12.1% | . | . | . | . | . | . | . | . | .
Cc1ccc(-n2c(=O)c3ccc(C(=O)NCc4ccco4)cc3n(Cc3ccccc3Cl)c2=O)cc1 | -18.4% | -14.2% | 9.3% | -4.5% | -14.8% | 16.4% | . | . | . | . | .
Cc1ccc(CSc2nnc(-n3c(=O)c(C#N)cc4c(=O)n5cccc(C)c5nc43)s2)cc1 | 3.2% | -7.8% | -2.9% | -20.0% | ? | -0.1% | . | . | . | . | .
CN(C)c1ccc(C2Nc3ccc4ccccc4c3C3=C2C(=O)CC(C)(C)C3)cc1Br (configuration not stated) | . | 5.0% | . | . | . | . | . | . | . | . | .
Cc1ccccc1C(C(=O)NC1CCCCC1)N(C(=O)Cn1ccnc1C)c1cccc(F)c1 (configuration not stated) | . | 3.6% | . | . | . | . | . | . | . | . | .
Cc1noc(/C=C/c2ccco2)c1S(=O)(=O)N1CCC(C(=O)Nc2ccc(F)c(Cl)c2)CC1 | ? | i | -11.0% | 14.9% | 11.9µM* | 22.6% | -10.7% | 1.8% | 2.9% | -7.3% | -29.1%
CCOc1ccc(-n2nc3ccc(NC(=O)Cc4ccccc4)cc3n2)cc1 | ? | ? | 2.2% | 27.9% | 5.04µM* | -7.1% | -5.0% | 1.1% | ? | 3.5% | -2.4%
N#Cc1c(C(F)(F)F)cc(-c2cccs2)nc1SCC(=O)Nc1ccc(Cl)cc1 | -4.6% | 3.6% | ? | -19.0% | 18.9µM* | 2.4% | -4.5% | 2.7% | -5.1% | 9.4% | ?
Cc1ccccc1S(=O)(=O)Cc1ccc(C(=O)N2CCN(c3cccc(Cl)c3)CC2)o1 | ? | -1.6% | ? | -1.1% | 11.9µM* | -7.4% | ? | -20.0% | 9.6% | -12.8% | 9.74µM* | PMP22 HiBiT cnf=?
Cc1ccc(/C=N/NC(=O)c2ccccc2Oc2ccccc2)o1 | . | 5.5% | . | . | . | . | . | . | . | . | .
COc1ccc(Nc2c3c(nc4ccc(NC(=O)c5cc(Cl)ccc5OC)cc24)CCCC3)cc1OC | ? | ? | 0.3% | 5.01µM* | 4.74µM* | 6.31µM* | -13.1% | -2.4% | 12.1% | 13.7µM* | 9.68µM*
NC(=O)c1cnc(-c2ccc(C3(N)CCC3)cc2)c(-c2ccccc2)c1 | . | 1.3% | . | . | . | . | . | . | . | . | .
CNC(=O)c1ccc(C)c(-n2c(C)cc(OCc3ccc(F)cc3F)c(Br)c2=O)c1 | . | 5.3% | . | . | . | . | . | . | . | . | .
CCc1ccccc1NC(=O)Cn1c(=O)n(Cc2ccc3c(c2)OCO3)c(=O)c2ccc(C(=O)NC3CCCCC3)cc21 | 11.7% | -10.5% | 0.4% | 31.0% | 12.1µM* | 1.1% | 1.3% | 4.7% | 4.3% | -29.2% | 11.1µM*
COc1cccc(NC(=O)CSc2ncc3c(n2)-c2ccc(Cl)cc2N(C)S3(=O)=O)c1 | -7.1% | 6.1% | 0.4% | -0.8% | 2.53µM* | 2.5% | -6.4% | 0.4% | -1.0% | -1.0% | ?
